Laboratory results taken from the supplement of paper PMC3545927.
The other results are listed elsewhere or left out. The true hit rate is not given.

Target: furin, P09958
Experiment: furin cleavage Z-score vs untreated control; higher = more cleavage, active = 3.5 or more, inactive = 1 or less, 8 variable residues between constant flanks
Outline: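 Furin cleavage was scored on 8-mer peptides joined to a cDNA oligonucleotide and bound to magnetic beads at the N-terminus. Digestion with purified furin (1:10 enzyme:substrate, 0.01 ml, 50 mM HEPES pH 7.5, CaCl2, NaCl) lasted 7.5, 15 or 30 min. Freed DNA was tagged with adapters by PCR, sequenced and counted; the cleavage Z-score is the lowess-adjusted log count versus furin-free reactions, scaled by median absolute deviation.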

Sequence of furin, P09958 (P09958 whole entry): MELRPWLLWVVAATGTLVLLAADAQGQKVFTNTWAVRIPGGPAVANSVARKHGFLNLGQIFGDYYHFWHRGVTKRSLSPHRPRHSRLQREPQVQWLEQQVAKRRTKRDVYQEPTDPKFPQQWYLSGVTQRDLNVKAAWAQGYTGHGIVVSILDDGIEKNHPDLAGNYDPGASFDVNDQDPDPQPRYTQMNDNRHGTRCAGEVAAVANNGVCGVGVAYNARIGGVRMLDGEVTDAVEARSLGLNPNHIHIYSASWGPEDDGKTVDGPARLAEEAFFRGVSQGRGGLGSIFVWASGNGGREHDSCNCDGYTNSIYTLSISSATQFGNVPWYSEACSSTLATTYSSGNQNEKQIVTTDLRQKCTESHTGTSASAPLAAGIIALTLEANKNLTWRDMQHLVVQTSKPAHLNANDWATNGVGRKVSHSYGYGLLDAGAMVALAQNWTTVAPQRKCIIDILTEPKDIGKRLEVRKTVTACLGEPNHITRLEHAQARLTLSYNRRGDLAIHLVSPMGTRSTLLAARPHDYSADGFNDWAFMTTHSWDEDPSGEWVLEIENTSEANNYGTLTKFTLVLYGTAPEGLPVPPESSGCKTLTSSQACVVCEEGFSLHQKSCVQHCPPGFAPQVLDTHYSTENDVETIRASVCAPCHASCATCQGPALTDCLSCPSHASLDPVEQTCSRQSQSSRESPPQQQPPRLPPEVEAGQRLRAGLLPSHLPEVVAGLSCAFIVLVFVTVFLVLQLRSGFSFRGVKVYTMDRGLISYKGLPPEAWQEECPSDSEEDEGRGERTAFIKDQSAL

Sequence	furin cleavage Z-score (7.5 min)	furin cleavage Z-score (15 min)	furin cleavage Z-score (30 min)
CAEVPCHTPSAGNASASA [HC2378]	0.816 (inactive)	0.745 (inactive)	1.13
CAAGYSGGDIAGNASASA [HC1647]	-1.51 (inactive)	-1.76 (inactive)	-1.36 (inactive)
CARRSRSSSRAGNASASA [FS-2600]	0.0891 (inactive)	0.74 (inactive)	0.299 (inactive)
CARAARFAKTAGNASASA [FS-1885]	-1.44 (inactive)	0.407 (inactive)	0.00762 (inactive)
CARAARRAAGAGNASASA [FS-1678]	-0.697 (inactive)	-0.053 (inactive)	-1.33 (inactive)
CARAARVPRTAGNASASA [FS-1476]	7.67 (active)	5.53 (active)	4.3 (active)
CARRFRVVSGAGNASASA [FS-1774]	0.247 (inactive)	-0.792 (inactive)	-0.178 (inactive)
CARRSRNVSTAGNASASA [FS-2083]	1.86	4.41 (active)	5.4 (active)
CARGSLLSPRAGNASASA [HC735]	0.168 (inactive)	-0.587 (inactive)	-0.591 (inactive)
CADNTTTSSEAGNASASA [HC1342]	-1.15 (inactive)	0.112 (inactive)	-0.634 (inactive)
CARNKRTCSAAGNASASA [FS-2160]	2.24	3.57 (active)	2.82
CAGSATLCSAAGNASASA [HC294]	-0.289 (inactive)	-0.124 (inactive)	-0.454 (inactive)
CARNKRTCSEAGNASASA [FS-2161]	4.64 (active)	4.66 (active)	4.26 (active)
CAEVPCHRHSAGNASASA [HC2395]	0.115 (inactive)	0.712 (inactive)	1.03
CAECHSTDATAGNASASA [HC819]	-0.594 (inactive)	-1.11 (inactive)	0.253 (inactive)
CALFAGVDAEAGNASASA [HC349]	-0.796 (inactive)	-0.738 (inactive)	-0.0117 (inactive)
CAASGREGRDAGNASASA [FS-402]	-0.371 (inactive)	-0.657 (inactive)	-0.187 (inactive)
CAFSAREKRDAGNASASA [FS-587]	10.7 (active)	11.3 (active)	9.1 (active)
CAIKDRNKRDAGNASASA [FS-251]	11.9 (active)	10.9 (active)	8.42 (active)
CAASAVLKRDAGNASASA [FS-751]	0.168 (inactive)	-1.94 (inactive)	1.16
CALGDREKRDAGNASASA [FS-548]	4.49 (active)	4.22 (active)	4.54 (active)
CAEVVTSTWYAGNASASA [HC2249]	-1.56 (inactive)	-0.21 (inactive)	-0.098 (inactive)

Sequence	furin cleavage Z-score (7.5 min)	furin cleavage Z-score (15 min)	furin cleavage Z-score (30 min)
CALKKRSYFGAGNASASA [FS-2870]	0.606 (inactive)	0.802 (inactive)	1.4
CAEVVNSTWVAGNASASA [HC138]	0.467 (inactive)	-0.699 (inactive)	1.06
CAPPSREKKVAGNASASA [FS-1051]	-1.64 (inactive)	-0.193 (inactive)	0.495 (inactive)
CALLSRKRRRAGNASASA [FS-1539]	11.7 (active)	12.2 (active)	9.16 (active)
CALLSRPLRGAGNASASA [FS-1229]	-0.34 (inactive)	-0.208 (inactive)	-1.05 (inactive)
CALLSRKKREAGNASASA [FS-271]	8.61 (active)	6.86 (active)	6.5 (active)
CAGAGRARRRAGNASASA [FS-995]	-0.00606 (inactive)	2.14	1.07
CADVNRLKREAGNASASA [FS-648]	14.4 (active)	13.9 (active)	11.5 (active)
CAPPSRARRRAGNASASA [FS-73]	5.98 (active)	6.69 (active)	6.77 (active)
CAWLEVVTSTAGNASASA [HC2268]	0.509 (inactive)	1.8	1.63
CALLFLLLADAGNASASA [HC521]	-0.353 (inactive)	-1.02 (inactive)	-2.28 (inactive)
CALLFRSNRDAGNASASA [FS-822]	5.19 (active)	4.77 (active)	4.55 (active)
CALLSRRPRDAGNASASA [FS-611]	10.2 (active)	10.5 (active)	8.78 (active)
CATKSRKKREAGNASASA [FS-1493]	12.1 (active)	10.8 (active)	8.58 (active)
CALLSCLTVPAGNASASA [HC251]	-1.14 (inactive)	0.458 (inactive)	-0.633 (inactive)
CALLSRVRREAGNASASA [FS-1540]	7.59 (active)	6.32 (active)	5.92 (active)
CAALWRVSAEAGNASASA [HC1201]	-1.28 (inactive)	-0.15 (inactive)	-1.16 (inactive)
CALLSPRGSRAGNASASA [HC209]	0.623 (inactive)	-0.229 (inactive)	0.325 (inactive)
CAFEECSQHLAGNASASA [HC1667]	1.36	0.54 (inactive)	-0.544 (inactive)
CAHNSRKKREAGNASASA [FS-1340]	11.8 (active)	13.6 (active)	9.48 (active)
CAFHYVTGMTAGNASASA [HC1210]	0.168 (inactive)	-0.792 (inactive)	-0.653 (inactive)
CAGFGAYMSKAGNASASA [HC792]	1.73	-1.14 (inactive)	1.32
